Only a selection was taken, and hits are over-represented in it overall.
Vaccinia Venus: qHTS for Stage-Specific Inhibitors of Vaccinia Orthopoxvirus: Venus Reporter Primary qHTS | Vaccinia virus Venus reporter expression, fluorescence | Potency, µM (doses to about 36.5 µM), without a hit: top-dose activity change, negative = inhibition, usual class: inhibitors | hit rate 0.46% among 330,000 | AID 720580, 2013; calls by dose curve; tested in A549 cells; further: potency means the concentration at half of the fitted maximal effect; on the % scale 0 is the no-effect control and ±100 the full control effect; nearly all actives have a fitted effect of over 30% in size
Vaccinia mCherry: qHTS for Stage-Specific Inhibitors of Vaccinia Orthopoxvirus: mCherry Reporter Primary qHTS. Vaccinia virus mCherry reporter infection, fluorescence. Potency, µM (top dose mostly 36.5 µM), inactives show at the highest dose activity change, negative = inhibition, most hits filed as inhibitors. hit rate 0.63% among 310,000; calls by dose curve; tested in A549 cells; further: potency means the concentration at half of the fitted maximal effect; on the % scale 0 is the no-effect control and ±100 the full control effect; nearly all actives have a fitted effect of over 35% in size
Marburg entry inh: qHTS for inhibitors of binding or entry into cells for Marburg Virus; Marburg virus pseudotyped entry inhibition, cell reporter; Potency, µM (doses to about 37.8 µM), without a hit: at the top dose activity change, negative = inhibition, actives largely listed as inhibitors; hit rate 1.8% among 300,000; AID 540276, 2011; calls by dose curve; tested in HEK293 cells; further: potency means the concentration at half of the fitted maximal effect; on the % scale 0 is the no-effect control and ±100 the full control effect
CHX counter: Cycloheximide Counterscreen for Small Molecule Inhibitors of Shiga Toxin | cell reporter, cycloheximide protein synthesis inhibition counterscreen | max response, % | hit rate 12% among 300,000 | AID 2314, 2010; in the data active means max response mostly above about 13%, no sharp cut-off; inactive means mostly below about 14%; further: read at 38.3 µM for the half of the compounds with a filed dose; 0% is about no effect
LASV entry inh: qHTS for Inhibitors of binding or entry into cells for Lassa Virus; AID 540256, 2011; hit rate 1.2% among 300,000; Potency, µM (titrated, usually from 37.9 µM), for inactives: top-dose activity change, negative = inhibition, most hits filed as inhibitors; Lassa virus pseudotype entry inhibition, cell reporter; calls by dose curve; tested in HEK293 cells; further: potency means the concentration at half of the fitted maximal effect; on the % scale 0 is the no-effect control and ±100 the full control effect; nearly all actives have a fitted effect of over 50% in size
Shiga toxin inh: A qHTS for Small Molecule Inhibitors of Shiga Toxin; Vero cells, Shiga toxin protein synthesis inhibition reporter; inhibition, % at 38.7 µM; hit rate 9.2% among 290,000; AID 2315, 2010; in the data active means inhibition mostly above about 28%, no sharp cut-off; inactive means mostly below about 43%; further: 0% is about no effect
The depositor's hits bear a star; i = inactive; u = inconclusive; x = no result given; ! = a repeat was not active; [ ] = remark or other dose.

SMILES	Vaccinia Venus	Vaccinia mCherry	Marburg entry inh	CHX counter	LASV entry inh	Shiga toxin inh
COc1cccc2oc3ccc(C#CC4(N)CCCCC4)cc3c(=O)c12	u	u	x	21*	x	24*
CC(C)C[C@@H]1COc2cccc(N3CCCCC3)c2S(=O)(=O)N1	x	x	x	x	15%[46.1 µM]	x
Cc1ccc(N=Cc2c(O)ccc3ccccc23)cc1F	-23%	-9%	1%	12	-19%	15
COc1ccc(C(=O)COC(=O)c2c(-c3ccccc3)noc2C)c(OC)c1	-9%	i	u	x	-27%[46.1 µM]	x
Cc1nc(C)c(C(=O)Nc2ccccc2)s1	-5%	x	23%[46.1 µM]	8	15%	35
CC(C)(C)C(=O)Nc1ccc(C(=O)N/N=C/c2ccccc2OC(=O)c2ccccc2)cc1	u	x	u	4	u	-15
Cc1ccc(C(=O)NCc2ccccn2)c(Cl)c1	-10%	x	18%	31*	u	63*
Cc1c(C(=O)Nc2cccnc2Cl)oc2ccccc12	-9%	-22%	16%[46.1 µM]	26*	u	81*
COCc1cc(C)nc2sc(C(=O)N3CCN(c4ccccc4)CC3)c(N)c12	-15%	u	x	3	x	18
O=[N+]([O-])c1c(NCCCO)cc(SCc2ccco2)c2nonc12	-16%	-4%	2%	-1	0%	-5
Cc1oc2cc3oc(=O)c(CCC(=O)NCCN4CCOCC4)c(C)c3cc2c1C	-8%	-18%	x	29*	x	31*
CC(C)CN(C(=O)COC(=O)c1cncc(Br)c1)c1c(N)n(Cc2ccccc2)c(=O)[nH]c1=O	-7%	-11%	-1%	6	u	9
CCOc1ccc(NC(=O)c2ccc(NC(=O)COC(=O)Cc3ccc(OC)cc3)cc2)cc1	-16%	i	-3%[46.1 µM]	18	1%	60*
O=C(CN1C(=O)c2ccccc2S1(=O)=O)c1ccc(F)cc1	x	x	x	-6	x	-12
CCc1nnc(NS(=O)(=O)c2ccc(N/C=C\C(=O)c3ccc(C)cc3)cc2)s1	-11%	x	11%	28*	-11%	103*
CCOc1cc(NC(=O)C2CC2)c(OCC)cc1NC(=O)c1ccccc1OCC	-26%	-15%	10µM*	-4	u	-7
NC(=O)NC(=O)C(Nc1ccc(N2CCCCC2)cc1)c1ccccc1 (stereo not given)	11%	u	u	51*	17%[46.1 µM]	121*
COc1ccc(C(=O)NC(=S)Nc2ccc(S(N)(=O)=O)cc2)cc1	13%	i	u	18*	2%	35
Cc1ccc(OC(=O)c2sc3ncn(C)c(=O)c3c2C)cc1	-13%	-10%	u	41*	29%	142*
CCCCNC(=O)c1cc(-c2ccc3c(c2)OCO3)on1	7%	i	-12%[46.1 µM]	38*	u	57*
O=C(N[C@H]1CP(=O)(Oc2ccccc2)O[C@H](COCc2ccccc2)[C@H]1O)C(Cl)(Cl)Cl (stereo not given in full)	-11%	i	x	25*	x	-2
COc1ccc(NC(=O)c2c(N)c(C(=O)c3ccc(OC)cc3)n3ccccc23)cc1	-9%	-13%	0%[46.1 µM]	x	-3%[46.1 µM]	x
CC(Cc1ccc(O)c(O)c1)(NN)C(=O)O (stereo not given)	8%	-11%	x	x	x	x
CC1CCN(S(=O)(=O)c2cccc(-c3cn4cc(Cl)ccc4n3)c2)CC1	-23%	i[1.46 µM]	9%	12	10%	53*
COc1ccc(/C=N\NC(=O)c2ccccc2F)cc1COc1ccc(F)cc1F	-22%	-8%	u	24*	u	32*
SMILES	Vaccinia Venus	Vaccinia mCherry	Marburg entry inh	CHX counter	LASV entry inh	Shiga toxin inh
CC(=O)C1=C(O)C(=O)N(c2ccc(S(N)(=O)=O)cc2)C1c1cccc([N+](=O)[O-])c1 (stereo not given)	-17%	-6%	x	-2	x	26
CN(Cc1ccccc1)C(=O)c1nc(-c2ccc(Cl)cc2)n2c1CCCCC2	8%	14%	x	x	-15%[46.1 µM]	x
O=C(NCC1CCCO1)C(=O)c1c[nH]c2ccccc12 (stereo not given)	x	x	x	27*	x	162*
CC(C)c1cnc2c(c1SCC(=O)c1ccc(Cl)cc1)c(=O)n(C)c(=O)n2C	-8%	-3%	x	x	u	x
CN(C)CCN(Cc1ccco1)S(=O)(=O)c1ccc(-c2ccc(=O)[nH]n2)s1	-14%	-1%	14%[46.1 µM]	1	u	-1
Cc1ccc2cc(/C=N/NC(=O)c3ccc(F)cc3)c(Cl)nc2c1	1%	-14%	1%	-2	12%	-7
CC(=O)NC(Cc1cc(C)ccc1C)C(=O)N1CCN(C(=O)Nc2ccc(C(C)=O)cc2)CC1 (stereo not given)	x	x	-2%	17*	-5%	14
CCOC(=O)/C(N=Nc1c(C)n(C)n(-c2ccccc2)c1=O)=C(\C)O	-11%	-16%	7%	-4	1%	-15
Cc1cc(OCC(=O)Nc2ccncc2)ccc1[N+](=O)[O-]	-20%	-25%	-5%[46.1 µM]	-2	-28%	-11
CC(=O)C1=C(C)NC(SCC(=O)c2ccc(F)cc2)=C(C#N)C1CC(C)C (stereo not given)	-17%	i	-21%	63*	u	88*
Cc1ccc2oc(-c3ccco3)cc(=O)c2c1	-9%	-2%	-2%[46.1 µM]	39*	-30%	71*
Cc1cc(OC(=O)c2cccc(C(F)(F)F)c2)c([N+](=O)[O-])c(=O)[nH]1	-10%	i	x	-2	x	11
CN(C)c1oc(/C=C/c2ccc(F)cc2)nc1C#N	-9%	-14%	u	x	u	x
CCC1CN(CCNC(=O)c2cccc(N3CCCC3=O)c2)Cc2cc(OC)ccc2O1 (stereo not given)	-1%	-16%	x	x	x	x
CCOC(=O)c1cnn(-c2ccc(C)cc2)c1N	-17%	-15%	u	33*	-3%	75*
O=C(Nc1cccc(S(=O)(=O)C(F)F)c1)c1ccc(Cl)c(S(=O)(=O)N2CCOCC2)c1	u	i	10µM*!	10	u	-9
COc1ccc2oc(=O)cc(CN3CCN(c4ccccc4F)CC3)c2c1	u	-24%	0%[46.1 µM]	x	u	x
Cc1cccc(NC(=O)Nc2cccs2)c1C	-11%	-13%	0%[46.1 µM]	x	x	x
O=c1sc2ccccc2n1CCCOc1ccccc1	-9%	i	5%[46.1 µM]	42*	26%	119*
N#Cc1cnc(N)c(Br)c1	-15%	i	-17%[46.1 µM]	-5	u	-2
Cc1ccccc1C[C@H](C(=O)O)N1C(=O)c2ccc(C(=O)O)cc2C1=O	x	x	x	-8	x	-10
O=C(NC1CCCC1)c1n[nH]c2ccccc12	x	x	x	43*	x	54
COc1cc(/C=C/c2noc(-c3ccccc3O)n2)cc(OC)c1OC	-17%	-15%	17%	18	10%	26
Cc1ccc(C(=O)/C=C\C(=O)c2ccc(C)cc2)cc1	5%	-11%	26%	-2	-9%	5

High-throughput results as filed in PubChem BioAssay.
